# Bioassay records as filed in PubChem.
# The list is not random: actives were taken first. Their share in the collection is about 2.1%.
# TDP-43 yeast inh – qHTS of TDP-43 Inhibitors; TDP-43 expressing yeast growth rescue, BacTiter-Glo, 24 h; Potency, µM (titrated, usually from 46.1 µM), for inactives: top-dose growth rescue (activation), actives largely listed as activators; 410,000 compounds, 1.8% hits; further: % of control where 0% means no effect; nearly all actives have a fitted effect of over 50% in size
#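 Cell-based yeast growth screen: TDP-43 expression induced in galactose, inoculum OD600=0.02 after raffinose pregrowth to mid-log. Read-out BacTiter-Glo luminescence at 24 hr, 30 deg C; inhibition of toxicity seen as signal increase.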
# Abeta yeast res – qHTS for compounds that reverse cellular toxicity of Amyloid beta (A-beta) peptide in yeast: Primary Screen. yeast expressing A-beta42, growth rescue, OD600, 48 h; response scale: 0% DMSO, 100% iron-clioquinol control. Potency, µM (doses to about 46.1 µM), actives largely listed as activators. 410,000 compounds, 0.063% hits. AID 1347071, 2019; further: nearly all actives have a fitted effect of over 55% in size
#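 Yeast growth medium received pinned compounds, then yeast cells expressing toxic A-beta were added; plates incubated at 30 C for 48 hr. Growth read as absorbance at 600 nm, normalized to DMSO and equimolar FeCl3 plus clioquinol controls.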
# FUS suppressor – qHTS for Suppressors of FUS Proteinopathy: Primary screen using FUS-linked yeast assay; AID 1347120, 2019; 390,000 compounds, 0.24% hits; Potency, µM (highest dose often 76.6 µM), most hits filed as activators; S. cerevisiae FUS-expressing, growth rescue, OD600, 24 h;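 further: plate controls were DMSO vehicle for no effect and reference control for full effect; nearly all actives have a fitted effect of over 55% in size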
#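 Galactose (2%) drives FUS expression in yeast precultured in raffinose; seeding density OD 0.005. Test compounds incubated 24hr at 30C and 99% humidity before absorbance at 600 nm was measured.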
# aSyn yeast inh – qHTS of alpha-syn Inhibitors; Yeast expressing alpha-synuclein, growth rescue, BacTiter-Glo, 24 h; Potency, µM (highest dose often 46.1 µM), inactives show at the top dose growth rescue (activation), usual class: activators; 370,000 compounds, 0.14% hits; AID 652106, 2013; further: % of control where 0% means no effect; nearly all actives have a fitted effect of over 65% in size
#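 Screening used galactose-induced yeast with toxic alpha-synuclein levels, exposed to compound for 24 hr at 30 deg C. Cell growth, read with BacTiter-Glo luminescence, gave the measured signal.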
# Numbers without * were called inactive; i = inactive; ? = inconclusive; / = no result given; ! = not active in a repeat; [ ] = remark or other dose. The call rests on the fitted dose curve; in most records, active means well fitted curve in the direction sought with a large enough effect; inconclusive means small, poorly fitted or top-dose-only effect, or another doubt; inactive means no such curve, though single readings can be large; an effect the other way counts as inactive or inconclusive. Potency means the concentration at half of the fitted maximal effect.
SMILES,TDP-43 yeast inh,Abeta yeast res,FUS suppressor,aSyn yeast inh
O=C(NCc1ccccc1)c1ccc2c(c1)N(Cc1ccc(F)cc1)CCS2,-8.6%,i,i,/
Nc1c(-c2ccccc2)cnn1-c1cccc(Cl)c1,15.8µM*,i,i,4.2%
CCO[C@H]1OC(C(=O)Nc2ccccc2)=C[C@@H](c2ccc(C(F)(F)F)cc2)[C@@H]1CCCO,35.5µM*,i,i,?
COc1ccc(CC(=O)Nc2cccc(SC)c2)cc1,12.6µM*,i,/,0.1%
Cc1ccc(-c2ccnc3cc(C)nn23)cc1,20µM*,i,i,7.7%
CC(C)(C)OC(=O)NCCCC[C@H](NC(=O)c1nc[nH]c1C(=O)NC(c1ccccc1)c1ccccc1)C(=O)OC(C)(C)C,-8.1%,i,15.8µM*,7.8%
Cc1cccc(N2CCN(C(=O)c3cccc(S(=O)(=O)N4CCCCC4)c3)CC2)c1C,7.08µM*,i,i,6.1%
COc1ccccc1NC(=O)COc1ccc(-c2nn(C)c(=O)c3ccccc23)cc1,22.4µM*!,i,i,0.0%
CCOC(=O)N1CCN(C(=O)C[C@H]2C[C@@]3(C(=O)OC)C(=C[C@H](C(C)C)O[C@@H]3C3CC3)N(CCC3=CCCCC3)C2=O)CC1,/,/,12.6µM*,/
C=C(C)Cn1c(-c2ccccc2)nc2ccccc21,16.3%,i,i,-0.4%
COc1cc(OC)c(/C=C/c2cc3ccccc3c[n+]2C)c(OC)c1,/,/,/,-6.1%
Cc1ccccc1-c1cc2c(c3c1ccn3C)C1CCC2O1 (stereo unspecified),11.2µM*,?,i,-2.4%
Cc1ccc2nc(-c3cccc(Br)c3)c(Cc3cccc(Cl)c3)n2c1,35.5µM*,i,i,1.0%
O=C(NCCc1ccccc1)c1ccc2c(c1)N(Cc1ccc(Cl)cc1)C(=O)c1ccccc1S2(=O)=O,4.1%,i,i,/
O=[N+]([O-])c1ccc(Oc2cccc(Br)c2)c2ccncc12,15.8µM*,i,i,6.1%
COc1ccc(Br)cc1C(=O)Nc1cccc(NC(=O)c2ccco2)c1,8.91µM*,i,/,0.4%
Cn1c(=O)c2sccc2n2c(CCCC(=O)Nc3ccc(Oc4ccccc4)cc3)nnc12,21.1%,i,?,/
CC12CCC(C)(c3nc4ccccc4nc31)C2(C)C,6.8%,i,i,-4.6%
Cc1c(C(=O)N2CCC(C)CC2)c(S(=O)(=O)Nc2cccc(C(F)(F)F)c2)c(C)n1C,?,i,i,/
N#C/C(=C\c1ccc([N+](=O)[O-])cc1)c1ccccn1,12.6µM*,i,i,4.5%
Cc1cccc(C)c1OCC(=O)Nc1cccc(NC(=O)c2ccco2)c1,25.1µM*,i,i,3.7%
COc1cccc2c(=O)c3c(cnn3C)n(C)c12,?,?,i,25.1µM*
CSc1nc2ccccc2n1Cc1cccc(F)c1,17.8µM*,i,i,-0.2%
COc1ccc(CN2C(=O)c3cccnc3C2=O)cc1S(=O)(=O)N(C)Cc1ccco1,4.4%,i,i,1.4%
O=C(NC(=S)NNC(=O)c1cnccn1)c1ccc(F)cc1,-7.0%,i,i,11.2µM*
SMILES,TDP-43 yeast inh,Abeta yeast res,FUS suppressor,aSyn yeast inh
CN(C(=O)c1ccc2c(c1)N(Cc1ccccc1F)C(=O)c1ccccc1S2(=O)=O)C1CCCCC1,-3.6%,i,10µM*,/
C=C(C)C(=O)N1CC2(CC(c3cccc(NC(=O)CC(c4ccccc4)c4ccccc4)c3)=NO2)C[C@H]1C(N)=O (stereo partly specified),-11.7%,i,31.6µM*,10.7%
COc1cccc(-c2sc3ccc(OC)cc3c2C#CC(C)(C)O)c1,17.8µM*,i,?,-21.5%
O=S(=O)(NCCc1cn(S(=O)(=O)c2ccccc2)c2ccccc12)c1ccccc1,/,/,/,2.1%
C1=Cc2ccccc2/C1=C\c1cccc(/C=C2\C=Cc3ccccc32)c1,/,/,/,-2.9%
CCN(CC)C(=O)CC[C@H]1CC[C@]2(CCCN(C(=O)c3ccno3)C2)O1,/,/,i,/
CCCN1CNc2c(c(=O)[nH]c(=S)n2CCc2c(C)cccc2C)C1,/,/,/,-2.5%
O=C(NCCc1nc2ccccc2n1CCOc1ccc2cccnc2c1)C1CCCCC1,/,/,i,/
C[N+](C)(C)c1ccc(/C=C2\C=Cc3ccccc32)cc1,/,/,/,3.6%
Cc1ccc(S(=O)(=O)n2c(=O)oc3ccccc32)cc1,8.91µM*,i,i,11.2%
COc1ccc(N2CCN(S(=O)(=O)c3c(C)nc4scc(C)n4c3=O)CC2)cc1,14.1µM*!,i,i,-51.1%
CC(C)(C)c1ccc(-c2nnc3sc(COc4ccccc4)nn23)cc1,/,/,i,/
O=C(Nc1ccccc1-c1cn2c(CN3CCNCC3)csc2n1)c1cnc2ccccc2n1,/,/,/,3.9%
CCOc1cc(-c2nc(C)c(C(C)=O)n2O)ccc1OCC(=O)Nc1ccc(F)cc1,14.1µM*,i,i,-4.4%
C/C(=C\c1ccccc1)C(=O)Nc1nccs1,11.2µM*,i,i,-13.2%
Cc1cc(C)c(S(=O)(=O)NCc2cccs2)cc1C,13.1%,i,i,10.6%
O=C(c1ccc(N2CCN(C(=O)c3ccc(F)cc3F)CC2)cc1)c1cccc(F)c1,17.8µM*,i,i,9.7%
O=C(NC(=S)N1CCN(c2c(Cl)cccc2[N+](=O)[O-])CC1)c1cccs1,?,i,/,20.3%
Oc1c(Br)cc(Br)cc1CNc1cccc2cccnc12,17.8µM*,i,i,?
COc1ccc(-n2c(SCC(=O)N(CC(C)C)CC(C)C)nnc2-c2ccncc2)cc1,/,/,i,/
COC(=O)[C@]12C[C@H](CC(=O)NCc3ccccc3)C(=O)N(Cc3ccc(Cl)cc3Cl)C1=C[C@H](C1CCCC1)O[C@@H]2C,/,/,i,/
CCO[C@H]1OC(C(=O)NCc2ccccc2)=C[C@@H](c2ccc(C(F)(F)F)cc2)[C@@H]1CCCO,3.5%,i,?,?
CCOC(=O)c1ccc(NC(=O)CSc2nnc(-c3cc(-c4ccccc4)n[nH]3)n2N)cc1,/,/,i,/
Fc1ccc(NC2CCC23CCC(c2ccccc2)CC3)cc1C(F)(F)F (stereo unspecified),/,/,i,/
CC(C)(C)OC(=O)NCCCCCc1nnc(SCc2ccccc2F)o1,?,i,i,6.3%
SMILES,TDP-43 yeast inh,Abeta yeast res,FUS suppressor,aSyn yeast inh
CCC[C@H]1[C@H](N)CC[C@@]23CCCN2C(=O)CCC[C@@H]13,/,/,i,/
Cc1ccc(NC(=O)OC2CCC23CCCCC3)cc1 (stereo unspecified),/,/,i,/
O=C(c1cnc(N2CCOCC2)c2ccccc12)N1CCN(c2ccccc2)CC1,0.0%,i,i,/
Cc1cccc(-n2cnc3cc(C(=O)N4CCc5ccccc54)ccc32)c1,12.6µM*,i,/,24.4%
c1ccc(CNc2ncnc3scc(-c4cccs4)c23)nc1,17.8µM*,i,i,10.7%
Cc1cccc(Cn2cc(C(=O)c3ccccc3)c(=O)c3cc4c(cc32)OCO4)c1,35.5µM*,i,i,/
